In PMC8384837, “Expanding the binding specificity for RNA recognition by a PUF domain”:

target: PUM1 PUF domain R5-RGK (Homo sapiens, UniProt Q14671 828-1176, C1007R;R1008G;Q1011K); test: yeast three-hybrid, YBZ-1, SC-Leu-His + 0.5 mM 3-AT, 4 days; conditions: tags: N-Gal4 AD-HA kept; label: inside an RPR1-promoter hybrid RNA with tandem MS2 sites; ssRNA
Method in brief: (§1)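 Pumilio-1 PUF domain libraries, randomized at the three base-contacting residues of each repeat, were co-expressed with matching RNA elements from a centromeric plasmid in strain YBZ-1, which carries a LexA–MS2 coat fusion and a HIS3 reporter. Transformants grew for four days on SC-Leu (input) or on SC-Leu-His + 0.5 mM 3-AT (selection), and the repeat regions were PCR-amplified and Illumina-sequenced. The interaction score is the log change in variant frequency from input to selection. That logarithm is base 2, with a pseudocount of 1 where a variant was absent.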

Chain of PUM1 PUF domain R5-RGK (Q14671 828-1176 C1007R/R1008G/Q1011K): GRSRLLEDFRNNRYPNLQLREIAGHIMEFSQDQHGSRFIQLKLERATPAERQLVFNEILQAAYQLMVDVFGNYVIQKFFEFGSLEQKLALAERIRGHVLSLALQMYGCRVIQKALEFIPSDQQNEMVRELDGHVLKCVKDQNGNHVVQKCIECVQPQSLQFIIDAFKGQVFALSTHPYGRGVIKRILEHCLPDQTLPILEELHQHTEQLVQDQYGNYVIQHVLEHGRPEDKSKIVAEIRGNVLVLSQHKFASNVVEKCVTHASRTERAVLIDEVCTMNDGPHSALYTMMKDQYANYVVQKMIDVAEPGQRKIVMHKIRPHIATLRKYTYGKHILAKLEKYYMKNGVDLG

Sequence | binding signal
GGCUAGAACUAGUGGAUCCCCCGGCGCCCGGCGGCUCGAGCCCGGGUAAGUGUCAAUAGUCUGCAUGCCGCCGGGCGCCAUGCCUGCAGGUCGACUCUAGAAAACAUG | 2.71 log2 enrichment (interaction score)
GGCUAGAACUAGUGGAUCCCCCGGCGCCCGGCGGCUCGAGCCCGGGUAAGUGUUAAUAGUCUGCAUGCCGCCGGGCGCCAUGCCUGCAGGUCGACUCUAGAAAACAUG | 3.44 log2 enrichment (interaction score)
GGCUAGAACUAGUGGAUCCCCCGGCGCCCGGCGGCUCGAGCCCGGGUAAGUGUGAAUAGUCUGCAUGCCGCCGGGCGCCAUGCCUGCAGGUCGACUCUAGAAAACAUG | 1.16 log2 enrichment (interaction score)

target: PUM1 PUF domain R4-DHS (Homo sapiens, UniProt Q14671 828-1176, N971D;Q975S); test: as above; conditions: tags: N-Gal4 AD-HA kept; label: inside an RPR1-promoter hybrid RNA with tandem MS2 sites; ssRNA
Sequence (Q14671 828-1176 N971D/Q975S): as the sequence (Q14671 828-1176 C1007R/R1008G/Q1011K) above, with N144D, Q148S, R180C, G181R, K184Q counted along it
Method in brief: as §1

Sequence | binding signal
GGCUAGAACUAGUGGAUCCCCCGGCGCCCGGCGGCUCGAGCCCGGGUAAGUGUAUAUAGUCUGCAUGCCGCCGGGCGCCAUGCCUGCAGGUCGACUCUAGAAAACAUG | 5.89 log2 enrichment (interaction score)
GGCUAGAACUAGUGGAUCCCCCGGCGCCCGGCGGCUCGAGCCCGGGUAAGUGUAAAUAGUCUGCAUGCCGCCGGGCGCCAUGCCUGCAGGUCGACUCUAGAAAACAUG | 4.49 log2 enrichment (interaction score)
GGCUAGAACUAGUGGAUCCCCCGGCGCCCGGCGGCUCGAGCCCGGGUAAGUGUACAUAGUCUGCAUGCCGCCGGGCGCCAUGCCUGCAGGUCGACUCUAGAAAACAUG | 3.02 log2 enrichment (interaction score)
